# Reference: PubChem BioAssay (NCATS)
# Where “and” joins values, the source holds several entries; their conditions need not be identical. Equal entries are not always repeated. Records with an inconclusive call do not appear. Where a call stands in place of a potency, no number is given. Calls of active or inactive are those of the source. Calls follow the shape of the dose curve; as a rule, active = well fitted cell-killing curve with a large enough effect; inconclusive = small, poorly fitted or top-dose-only effect; inactive = no such curve, though single readings can be large or run the other way.
# Assay: qHTS of pediatric cancer cell lines to identify multiple opportunities for drug repurposing: Primary screen for A673 cells (AID 1347092); also: nearly all actives have a fitted effect of over 45% in size
# Settings: A673 Ewing sarcoma viability, CellTiter-Glo ATP luminescence, 48 h; series mostly up to 46 µM
# Procedure, shortened: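 A673 cells (500-1,000 cells/well) were treated 48 hours at 37 degrees C with compounds at 11-point (0.78 nM to 46 µM) or 8-point (0.59 nM to 46 µM) dilutions. Viability read by CellTiter-Glo luminescence; concentration-response curves fitted.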
# Potency is read from the fitted curve at half-maximal effect.
row,SMILES,Potency
1,Cc1cc2c(C(C)C)c(O)c(O)c(C=O)c2c(O)c1-c1c(C)cc2c(C(C)C)c(O)c(O)c(C=O)c2c1O,23.5 µM (active)
2,NS(=O)(=O)c1cc2c(cc1Cl)NC=NS2(=O)=O,inactive
3,COc1cc2c(cc1OC)CN(CCc1ccc(NC(=O)c3cccc4c(=O)c5cccc(OC)c5[nH]c34)cc1)CC2,4.69 µM (active)
4,CC1(C)SCCN(S(=O)(=O)c2ccc(OCC#CCO)cc2)[C@@H]1C(=O)NO,inactive
5,CCCc1nc2c(C)cc(-c3nc4ccccc4n3C)cc2n1Cc1ccc(-c2ccccc2C(=O)O)cc1,inactive
6,CC(C)NCC(O)COc1ccc(COCCOC(C)C)cc1 (stereo not given),inactive
7,NCCc1ccc(O)c(O)c1,23.5 µM (active) and 10.6 µM (active)
8,Oc1ccc(C2CNCCc3c2cc(O)c(O)c3Cl)cc1 (stereo not given),inactive
9,CCC(C)n1ncn(-c2ccc(N3CCN(c4ccc(OC[C@H]5CO[C@](Cn6cncn6)(c6ccc(Cl)cc6Cl)O5)cc4)CC3)cc2)c1=O (stereo not given in full),inactive
10,CCc1ccc(CCOc2ccc(CC3SC(=O)NC3=O)cc2)nc1 (stereo not given),inactive
11,O=c1n(CCCN2CCN(c3cccc(Cl)c3)CC2)nc2ccccn12,inactive
12,CNC(=O)c1ccc(N2C(=S)N(c3ccc(C#N)c(C(F)(F)F)c3)C(=O)C2(C)C)cc1F,inactive
13,Cc1cnc(NC(=O)C2=C(O)c3ccccc3S(=O)(=O)N2C)s1,inactive
14,Nc1ccc(S(=O)(=O)Nc2ccnn2-c2ccccc2)cc1,inactive
15,NC(=O)c1cnccn1,inactive
16,CCCCNc1cc(C(=O)O)cc(S(N)(=O)=O)c1Oc1ccccc1,inactive
17,Cc1ccccc1C(OCCN(C)C)c1ccccc1 (stereo not given),inactive
18,Cc1[nH]c(=O)c(C#N)cc1-c1ccc2nccn2c1,inactive

row,SMILES,Potency
1,OC(CCN1CCCCC1)(c1ccccc1)C1CC2C=CC1C2 (stereo not given),inactive
2,NC(=O)c1ccc(I)c([N+](=O)[O-])c1,18.7 µM (active)
3,CC(c1cc2ccccc2s1)N(O)C(N)=O (stereo not given),inactive
4,O=C1CCC(N2C(=O)c3ccccc3C2=O)C(=O)N1 (stereo not given),inactive
5,O=C(O)COCCN1CCN(C(c2ccccc2)c2ccc(Cl)cc2)CC1 (stereo not given),inactive
6,Cc1ccc(-n2nc(C(C)(C)C)cc2NC(=O)Nc2ccc(OCCN3CCOCC3)c3ccccc23)cc1,4.69 µM (active)
7,CC(C)(Sc1ccc(CCN(CCCCC2CCCCC2)C(=O)NC2CCCCC2)cc1)C(=O)O,18.7 µM (active)
8,Clc1cccc(Cl)c1NC1=NCCN1,inactive
9,CC(C[N+](C)(C)C)OC(N)=O (stereo not given),inactive
10,CS(=O)(=O)c1cccc(CNc2nc(Nc3ccc4c(c3)CCC(=O)N4)ncc2C(F)(F)F)c1,14.8 µM (active)
11,CC(=O)Oc1ccccc1C(=O)O,inactive
12,O=C(O)CCc1ccc(NCc2cccc(Oc3ccccc3)c2)cc1,inactive
13,CC(C)(C)NCC(O)c1ccc(O)c(CO)c1 (stereo not given),inactive
14,c1ccc([C@H]2CN3CCSC3=N2)cc1,inactive
15,C[C@]12CCC(=O)C=C1CC[C@@H]1[C@@H]2[C@@H](O)C[C@@]2(C)[C@H]1CC[C@]2(O)C(=O)CO,inactive
16,CNC[C@H](O)c1cccc(O)c1,inactive
17,N[C@@H]1CONC1=O,inactive

# Assay: qHTS of pediatric cancer cell lines to identify multiple opportunities for drug repurposing: Primary screen for SK-N-MC cells (AID 1347093)
# Settings: SK-N-MC viability, CellTiter-Glo luminescence, 48 h; series mostly up to 46 µM
# Procedure, shortened: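 Metabolically active cells were quantified by ATP-dependent luminescence (CellTiter-Glo, 15 min at room temperature) following 48 h treatment. Cells had been plated at 500-1,000 per well and settled for 5 h beforehand.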
row,SMILES,Potency
1,Cc1cc2c(C(C)C)c(O)c(O)c(C=O)c2c(O)c1-c1c(C)cc2c(C(C)C)c(O)c(O)c(C=O)c2c1O,5.96 µM (active) and 9.35 µM (active)
2,NS(=O)(=O)c1cc2c(cc1Cl)NC=NS2(=O)=O,inactive
3,COc1cc2c(cc1OC)CN(CCc1ccc(NC(=O)c3cccc4c(=O)c5cccc(OC)c5[nH]c34)cc1)CC2,10.5 µM (active)
4,CC1(C)SCCN(S(=O)(=O)c2ccc(OCC#CCO)cc2)[C@@H]1C(=O)NO,inactive
5,CCCc1nc2c(C)cc(-c3nc4ccccc4n3C)cc2n1Cc1ccc(-c2ccccc2C(=O)O)cc1,16.6 µM (active)
6,CC(C)NCC(O)COc1ccc(COCCOC(C)C)cc1 (stereo not given),inactive
7,NCCc1ccc(O)c(O)c1,18.7 µM (active) and 7.5 µM (active)
8,Oc1ccc(C2CNCCc3c2cc(O)c(O)c3Cl)cc1 (stereo not given),inactive
9,CCC(C)n1ncn(-c2ccc(N3CCN(c4ccc(OC[C@H]5CO[C@](Cn6cncn6)(c6ccc(Cl)cc6Cl)O5)cc4)CC3)cc2)c1=O (stereo not given in full),1.48 µM (active)
10,CCc1ccc(CCOc2ccc(CC3SC(=O)NC3=O)cc2)nc1 (stereo not given),inactive
11,O=c1n(CCCN2CCN(c3cccc(Cl)c3)CC2)nc2ccccn12,inactive
12,CNC(=O)c1ccc(N2C(=S)N(c3ccc(C#N)c(C(F)(F)F)c3)C(=O)C2(C)C)cc1F,inactive
13,Cc1cnc(NC(=O)C2=C(O)c3ccccc3S(=O)(=O)N2C)s1,inactive
14,Nc1ccc(S(=O)(=O)Nc2ccnn2-c2ccccc2)cc1,inactive
15,NC(=O)c1cnccn1,inactive
16,CCCCNc1cc(C(=O)O)cc(S(N)(=O)=O)c1Oc1ccccc1,inactive
17,Cc1ccccc1C(OCCN(C)C)c1ccccc1 (stereo not given),inactive
18,Cc1[nH]c(=O)c(C#N)cc1-c1ccc2nccn2c1,inactive

row,SMILES,Potency
1,OC(CCN1CCCCC1)(c1ccccc1)C1CC2C=CC1C2 (stereo not given),inactive
2,NC(=O)c1ccc(I)c([N+](=O)[O-])c1,3.72 µM (active)
3,CC(c1cc2ccccc2s1)N(O)C(N)=O (stereo not given),inactive
4,O=C1CCC(N2C(=O)c3ccccc3C2=O)C(=O)N1 (stereo not given),inactive
5,O=C(O)COCCN1CCN(C(c2ccccc2)c2ccc(Cl)cc2)CC1 (stereo not given),inactive
6,Cc1ccc(-n2nc(C(C)(C)C)cc2NC(=O)Nc2ccc(OCCN3CCOCC3)c3ccccc23)cc1,0.662 µM (active)
7,CC(C)(Sc1ccc(CCN(CCCCC2CCCCC2)C(=O)NC2CCCCC2)cc1)C(=O)O,23.5 µM (active)
8,Clc1cccc(Cl)c1NC1=NCCN1,inactive
9,CC(C[N+](C)(C)C)OC(N)=O (stereo not given),inactive
10,CS(=O)(=O)c1cccc(CNc2nc(Nc3ccc4c(c3)CCC(=O)N4)ncc2C(F)(F)F)c1,7.43 µM (active)
11,CC(=O)Oc1ccccc1C(=O)O,inactive
12,O=C(O)CCc1ccc(NCc2cccc(Oc3ccccc3)c2)cc1,inactive
13,CC(C)(C)NCC(O)c1ccc(O)c(CO)c1 (stereo not given),inactive
14,c1ccc([C@H]2CN3CCSC3=N2)cc1,inactive
15,C[C@]12CCC(=O)C=C1CC[C@@H]1[C@@H]2[C@@H](O)C[C@@]2(C)[C@H]1CC[C@]2(O)C(=O)CO,inactive
16,CNC[C@H](O)c1cccc(O)c1,inactive
17,N[C@@H]1CONC1=O,inactive
